Source: PubChem BioAssay AID1159580 (chemical genetic matrix, 2015)
Screen size: about 5,500 compounds; about 2,000 (36%) were called active. Inconclusive results (about 18%) are left out. Cut-off read from the data, not from the text of the source: active = normalized growth mostly below about 0.91 (no sharp cut-off); inconclusive = no clear call, values can overlap the other calls; inactive = mostly above about 0.92. Some of the results follow.

Experiment: chemical genetic growth profiling, strain panel (AID 1159580);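 note: tested at 20 µM; growth read once vehicle control cultures reached saturation at 30 °C; 1 = growth at the plate median or of vehicle wells; lower values mean less growth of the strain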
Settings: S. cerevisiae deletion strains, growth OD
[1] = locus YDL101C, strain DUN1, stronger effect = lower value
[2] = locus YHR030C, strain SLT2, stronger effect = lower value

Measured: normalized growth

Cc1nn(Cc2nnc(SCc3cccc(C(F)(F)F)c3)o2)c(C)c1Br
inactive: locus YAR019C, strain CDC15, stronger effect = lower value 0.982 | locus YBL105C, strain PKC1, stronger effect = lower value 0.969 | locus YBR135W, strain CKS1, stronger effect = lower value 0.967 | locus YBR136W, strain MEC1, stronger effect = lower value 0.97 | locus YBR160W, strain CDC28, stronger effect = lower value 0.975 | locus YDL017W, strain CDC7, stronger effect = lower value 0.977 | locus YDL028C, strain MPS1, stronger effect = lower value 0.973 | [1] 0.972 | locus YDL108W, strain KIN28, stronger effect = lower value 0.969 | locus YDL132W, strain cdc53, stronger effect = lower value 0.969 | locus YDL214C, strain PRR2, stronger effect = lower value 0.932 | locus YDR052C, strain DBF4, stronger effect = lower value 0.983 | locus YDR054C, strain cdc34, stronger effect = lower value 0.975 | locus YDR226W, strain ADK1, stronger effect = lower value 0.977 | locus YDR477W, strain SNF1, stronger effect = lower value 0.968 | locus YER123W, strain YCK3, stronger effect = lower value 0.921 | locus YER133W, strain GLC7, stronger effect = lower value 0.967 | locus YFL009W, strain cdc4, stronger effect = lower value 0.973 | locus YFL029C, strain CAK1, stronger effect = lower value 0.979 | locus YFR003C, strain YPI1, stronger effect = lower value 0.971 | locus YFR019W, strain FAB1, stronger effect = lower value 0.952 | locus YFR028C, strain CDC14, stronger effect = lower value 0.963 | locus YGR040W, strain KSS1, stronger effect = lower value 0.957 | locus YGR052W, strain FMP48, stronger effect = lower value 0.965 | locus YGR092W, strain DBF2, stronger effect = lower value 0.987 | [2] 1.03 | locus YHR079C, strain IRE1, stronger effect = lower value 1 | locus YHR082C, strain KSP1, stronger effect = lower value 1 | locus YHR205W, strain SCH9, stronger effect = lower value 0.959 | locus YIL147C, strain SLN1, stronger effect = lower value 0.968 | locus YJL095W, strain BCK1, stronger effect = lower value 0.965 | locus YJL128C, strain PBS2, stronger effect = lower value 0.945 | locus YJL157C, strain FAR1, stronger effect = lower value 0.965 | locus YJR016C, strain ILV3, stronger effect = lower value 0.978 | locus YJR066W, strain TOR1 (second series), stronger effect = lower value 0.969 | locus YJR066W, strain TOR1, stronger effect = lower value 1.03 | locus YKL048C, strain ELM1, stronger effect = lower value 0.974 | locus YKL067W, strain YNK1, stronger effect = lower value 0.944 | locus YKL101W, strain HSL1, stronger effect = lower value 0.905 | locus YKL193C, strain SDS22, stronger effect = lower value 0.971 | locus YKL203C, strain TOR2, stronger effect = lower value 1.01 | locus YLR133W, strain CKI1, stronger effect = lower value 0.935 | locus YLR403W, strain SFP1, stronger effect = lower value 0.949 | locus YML070W, strain DAK1, stronger effect = lower value 0.916 | locus YMR001C, strain CDC5, stronger effect = lower value 0.973 | locus YMR205C, strain PFK2 (second series), stronger effect = lower value 0.946 | locus YMR277W, strain FCP1, stronger effect = lower value 0.974 | locus YNL006W, strain LST8, stronger effect = lower value 0.971 | locus YNL020C, strain ARK1, stronger effect = lower value 0.942 | locus YNL161W, strain CBK1, stronger effect = lower value 0.969 | locus YNL183C, strain NPR1, stronger effect = lower value 0.99 | locus YNL207W, strain RIO2, stronger effect = lower value 0.975 | locus YNL222W, strain SSU72, stronger effect = lower value 0.97 | locus YNL307C, strain MCK1 (second series), stronger effect = lower value 0.956 | locus YOL078W, strain AVO1, stronger effect = lower value 0.967 | locus YOL136C, strain PFK27, stronger effect = lower value 0.881 | locus YOR061W, strain CKA2, stronger effect = lower value 0.952 | locus YOR119C, strain RIO1, stronger effect = lower value 1.02 | locus YOR231W, strain MKK1, stronger effect = lower value 0.91 | locus YOR329C, strain SCD5, stronger effect = lower value 0.978 | locus YPL031C, strain PHO85, stronger effect = lower value 0.961 | locus YPL153C, strain RAD53, stronger effect = lower value 0.972 | locus YPL204W, strain HRR25, stronger effect = lower value 0.932 | locus YPL209C, strain IPL1, stronger effect = lower value 0.982 | locus YPL256C, strain CLN2, stronger effect = lower value 0.965 | locus YPR025C, strain CCL1, stronger effect = lower value 0.974 | locus YPR106W, strain ISR1, stronger effect = lower value 0.975 | locus YPR111W, strain DBF20, stronger effect = lower value 0.947 | strain NNK1, stronger effect = lower value 0.961 | strain TSCII, stronger effect = lower value 0.972
active: locus YLR113W, strain HOG1, stronger effect = lower value 0.854

Cc1nn(Cc2n[nH]c(=S)o2)c(C)c1Br
inactive: locus YAL013W, strain DEP1, stronger effect = lower value 0.998 | locus YBR229C, strain ROT2, stronger effect = lower value 0.993 | [1] 1 | locus YDR150W, strain NUM1, stronger effect = lower value 0.933 | locus YEL061C, strain CIN8, stronger effect = lower value 1.02 | locus YGR078C, strain PAC10, stronger effect = lower value 0.981 | [2] 1.02 | locus YHR087W, strain rtc3, stronger effect = lower value 0.983 | locus YJL187C, strain SWE1, stronger effect = lower value 0.968 | locus YJR043C, strain POL32, stronger effect = lower value 0.983 | locus YJR075W, strain HOC1, stronger effect = lower value 0.979 | locus YKL190W, strain CNB1, stronger effect = lower value 1.02 | locus YLR039C, strain RIC1, stronger effect = lower value 1.02 | locus YLR058C, strain SHM2 (second series), stronger effect = lower value 0.996 | locus YLR085C, strain ARP6, stronger effect = lower value 1.09 | locus YLR262C, strain YPT6, stronger effect = lower value 1.04 | locus YML094W, strain GIM5, stronger effect = lower value 1.02 | locus YMR219W, strain ESC1, stronger effect = lower value 0.996 | locus YMR263W, strain SAP30, stronger effect = lower value 0.93 | locus YNL128W, strain TEP1, stronger effect = lower value 1.01 | locus YNL153C, strain GIM3, stronger effect = lower value 1.01 | locus YNL298W, strain CLA4 (second series), stronger effect = lower value 1.05 | locus YNL322C, strain KRE1, stronger effect = lower value 0.999 | locus YNR030W, strain Alg12, stronger effect = lower value 1.01 | locus YPL055C, strain LGE1, stronger effect = lower value 0.955 | locus YPL241C, strain CIN2, stronger effect = lower value 1.02 | locus YPR135W, strain CTF4, stronger effect = lower value 1.04
